The values that follow come from PubChem BioAssay (NCATS).

Records with an inconclusive call do not appear. Unmarked numbers belong to inactive results. Activity calls are given as the source filed them. Calls follow the shape of the dose curve; as a rule, active = well fitted inhibition curve with a large enough effect; inconclusive = small, poorly fitted or top-dose-only effect; inactive = no such curve, though single readings can be large or run the other way.
% is scaled to controls: 0 for no effect and ±100 for the full control effect; potency is read from the fitted curve at half-maximal effect.

For this assay, the system named is Zika virus NS2B-NS3 protease (unlinked complex). Nature of the assay: Primary screen GU Rhodamine qHTS for Zika virus inhibitors: Unlinked NS2B-NS3 protease assay (AID 1347159). Also: nearly all actives have a fitted effect of over 60% in size. Particulars: Recombinant ZIKV NS2B-NS3 protease, Rhodamine110 substrate fluorescence; series mostly up to 107 µM; activity change, negative = inhibition: at the top concentration. In short, it runs like this: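 Enzyme 25 nM in Tris-HCl pH 8.0 + 0.01% Tween 20; compounds up to 114 microM, 15 min RT dark; + Rhod110 substrate 1.5 microM; read t0 and 15 min; delta fluorescence → % inhibition → 4-parameter Hill fit.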
With `CC(=O)c1ccc(O[C@@H]2O[C@H](CO)[C@@H](O)[C@H](O)[C@H]2O)cc1`, the “activity change, negative = inhibition” value is 4.69%.
For `Cc1cn(C2C=CC(CO)O2)c(=O)[nH]c1=O` (stereo not given), the “activity change, negative = inhibition” value was -2.07%.
Still for that read-out and setting: the value for `C=CC(=O)N1CCN(C(=O)CNc2cc(I)c(Cl)cc2O)CC1` was -11.2%; that for `COc1cc(O)c([C@@H](CC(=O)N2CC(C)CC(C)C2)c2ccc3c(c2)OCO3)c(OC)c1` (stereo not given in full) was -13%.
Take `CC1CCC23COC(=O)C2=CC(O)CC3C1(C)CCC1=CC(O)OC1=O` (stereo not given): the Potency is 8.91 µM (active).
Turning to `OCC(CO[C@@H]1O[C@H](CO)[C@@H](O)[C@H](O)[C@H]1O)c1ccc2c(c1)OCO2` (stereo not given in full), the “activity change, negative = inhibition” value is -27.8%.
Still for that read-out and setting: the value for `O=C(OC[C@@]1(O)CO[C@@H](O[C@H]2[C@H](Oc3ccc(O)cc3)O[C@H](CO)[C@@H](O)[C@@H]2O)[C@@H]1O)c1ccc(O)cc1` was 21.7% [at 57.1 µM].
Regarding `COc1cc2c3c(cc4ccccc4c3c1O)NC2=O`, the Potency is 22.4 µM (active).
Turning to `C[C@H](Oc1ccc(S(C)(=O)=O)cc1C(=O)N1CCN(c2ncc(C(F)(F)F)cc2F)CC1)C(F)(F)F`, the “activity change, negative = inhibition” value is 24.3%.
For the compound `C=C[C@]1(C)C=C2CCC3C(C)(CCC[C@@]3(C)C(=O)O)C2CC1` (stereo not given in full), the Potency was 12.6 µM (active).
Turning to `Cc1ccc(C(=O)Nc2noc3ccccc23)cc1`, the “activity change, negative = inhibition” value is -7.39%.
With `C/C(=C\C=C\C(C)C1CCC2(C)C3CCC4C(C)(C)C(=O)CCC45CC35CCC12C)C(=O)O` (stereo not given), the Potency was 4.47 µM (active).
For `Cc1[nH]c2ccccc2c1C1=C(NCCc2ccc(F)cc2)C(=O)N(C)C1=O`, the “activity change, negative = inhibition” value was -20.4%.
On the same count and under the same terms, the value for `CC(=O)OCC1(O)CCC2C(COC3OC(CO)C(O)C(O)C3OC(=O)/C=C/c3ccc(O)cc3)=COC(OC(=O)CC(C)C)C21` (stereo not given) was -29.7% [at 32.5 µM].
With `C=C1C(=O)OC2CC3(C)C(CC12)C(C)=CC(O)C3OC(C)=O` (stereo not given), the Potency is 25.1 µM (active).
On the same count and under the same terms, then `CC(=O)c1c(O)cc(O[C@@H]2O[C@H](CO)[C@@H](O)[C@H](O)[C@H]2O)cc1O`, with 31.6 µM (active); and `CC1(C)CC[C@]2(C(=O)O[C@@H]3O[C@H](CO)[C@@H](O)[C@H](O)[C@H]3O)CC[C@]3(C)C(=CCC4[C@@]5(C)C[C@@H](O)[C@H](O)[C@@](C)(CO)C5CC[C@]43C)C2[C@@H]1O` (stereo not given in full), with 10 µM (active); and `C/C=C/C=C/C=C/C(=O)OC1C=C(C=O)C(O)(C(=O)O)C2(C)CCCC(C)(C)C12` (stereo not given), with 8.91 µM (active).
As to `CC(C)c1cc2c(c(O)c1O)[C@@]13CCCC(C)(C)[C@@H]1[C@H](OC3=O)C2=O`, the Potency is 8.91 µM (active).
Still for that read-out and setting: the value for `CC(C)(C)C(=O)CN1C(=O)[C@H](NC(=O)Nc2cccc(C(=O)O)c2)CN(C2CCCCC2)c2ccccc21` was 10 µM (active); that for `CCOc1cc(CC(=O)NC(CC(C)C)c2ccccc2N2CCCCC2)ccc1C(=O)O` (stereo not given) was 20 µM (active).
As to `CC(=O)OC1C[C@@]2(C)[C@@H](CC[C@@H](C)[C@]23Cc2c(O)cc4c(c2O3)CNC4=O)C(C)(C)[C@@H]1O` (stereo not given in full), the “activity change, negative = inhibition” value was -2.67% [at 57.1 µM].
On the same count and under the same terms, the value for `CC(=O)O[C@@H]1[C@@H](O)[C@H](O[C@H]2CC[C@]34C[C@]35CC[C@]3(C)[C@@H]([C@@]6(C)CC[C@@H](C(C)(C)O)O6)[C@@H](O)C[C@@]3(C)[C@@H]5C[C@H](O[C@@H]3O[C@H](CO)[C@@H](O)[C@H](O)[C@H]3O)[C@H]4C2(C)C)OC[C@H]1O` was 1.94%.
Turning to `C=C1C(=O)OC2CC(C)=C(C(C)CCCO)C(O)C12` (stereo not given), the Potency was 20 µM (active).
Still for that read-out and setting: the value for `C/C1=C\CCC(C)CCO[C@@H]2O[C@H](CO[C@@H]3OC[C@H](O)[C@H](O)[C@H]3OC1=O)[C@@H](O)[C@H](O)[C@H]2O` (stereo not given in full) was 31.6 µM (active).
On the same count and under the same terms, then `CC(C)[C@@H](CS(=O)(=O)C(C)C)N1C(=O)[C@@](C)(CC(=O)O)C[C@H](c2cccc(Cl)c2)[C@H]1c1ccc(Cl)cc1`, with 28.2 µM (active).
In the case of `COc1ccc(-c2cnc3ccc(NCc4ccc(S(N)(=O)=O)cc4)nn23)cc1OC`, the “activity change, negative = inhibition” value was 9.63%.
Same read-out and setting: then `CCCC(=O)NCCc1csc(-c2ccc(Cl)cc2)n1`, with 0%; and `CC(C)CC(=O)OC1OC=C(CO[C@@H]2O[C@H](CO)[C@@H](O)[C@H](O)[C@H]2O)C2CC(O)C(O)(CO)C12` (stereo not given in full), with -14.4% [at 57.1 µM]; and `CS(=O)(=O)c1ccc([C@H](CC2CCCC2)C(=O)Nc2nccs2)cc1`, with 4.61%.
On to `COc1ccc(C(=O)Nc2ncc(-c3ccc(C(=O)O)cc3)s2)cc1`, for which the Potency is 28.2 µM (active).
On to `COc1ccc(-n2[nH]c(=O)c3[nH]c4cc(Cl)ccc4c(=O)c3c2=O)c(C)c1`, for which the Potency is 56.2 µM (active).
As to `Cc1ccc(C)c(OCCn2cc(C(=O)O)c3ccccc32)c1`, the Potency is 39.8 µM (active).
Same read-out and setting: the value for `C=C1CCC2C(C)(C)C(O)CCC2(C)C1CCC(C)CCO` (stereo not given) was 7.08 µM (active).
Turning to `CC(=O)O[C@@H]1[C@@H](CO)O[C@@](CO)(O[C@H]2O[C@H](COC(=O)/C=C/c3ccccc3)[C@@H](O)[C@H](O)[C@H]2O)[C@H]1O`, the “activity change, negative = inhibition” value is -7.1% [at 57.1 µM].
As for `COc1c2c(cc3c1-c1c(cc4c(c1OC)OCO4)CC(C)C(C)C3)OCO2` (stereo not given), the “activity change, negative = inhibition” value is -15.6%.
For `Cc1noc(-c2ccc(-c3ccc(CC(=O)O)cc3)cc2)c1NC(=O)O[C@H](C)c1ccccc1`, the Potency was 14.1 µM (active).
The same measure, in the same setting: the value for `CC(C)CCC1(O)C(=O)C(C)(C)C(O[C@@H]2O[C@H](CO)[C@@H](O)[C@H](O)[C@H]2O)C(C)(C)C1O` (stereo not given in full) was 35.5 µM (active).
As for `CC(C)CCC(=O)CC1c2ccccc2C(=O)N1c1ccc2ccc(Cl)nc2n1` (stereo not given), the “activity change, negative = inhibition” value is -15%.
On the same count and under the same terms, the value for `CN(C)c1ccc2c(c1)OC(N)=C(C#N)C2c1cccc(C(F)(F)F)c1` (stereo not given) was 0%.
